Rows were chosen to be rich in hits. Some 12% of all compounds tested hit in one or more screens of this group.
HP1b chromo inh – HP1-beta chromodomain-methylated histone interaction inhibition. Potency, µM (top dose mostly 114 µM), usual class: inhibitors. AID 540317. AlphaScreen HP1-beta / biotin-H3K9me3 peptide binding. P83916. 390,000 compounds, 0.56% hits; further: nearly all actives have a fitted effect of over 70% in size
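HP1-beta protein (50 nM final) preincubated 30 min at room temperature with biotinylated H3(1-18)K9me3 peptide (50 nM) in PBS pH 7.4, 0.01% Tween-20, then compound added for 30 min. AlphaScreen streptavidin donor/nickel chelate acceptor beads (10 ug/mL final), 30 min dark, luminescence read.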
JMJD2A Tudor inh – JMJD2A Tudor domain (human) inhibition; AlphaScreen JMJD2A-Tudor / H3K4me3 peptide binding; Potency, µM (top dose mostly 114 µM), hits mostly inhibitors; O75164; 390,000 compounds, 4.4% hits; further: nearly all actives have a fitted effect of over 50% in size
PLK1 PBD block – inhibitors of human PLK1 polo-box domain binding; P53350; Plk1 PBD binding of FITC phosphopeptide, fluorescence polarization; Potency, µM, most hits filed as inhibitors; 360,000 compounds, 2.8% hits; further: series mostly up to about 57 µM; nearly all actives have a fitted effect of over 65% in size
PI5P4K alpha inh – blocks human PI5P4K alpha kinase activity; P48426; PI5P4Kalpha enzyme, ADP-Glo luminescence, 60 min; stronger effect = lower value; max response, %; 330,000 compounds, 1.2% hits; AID 652105; active means max response of -50% or lower; inconclusive means between -30% and -50%; inactive means -30% or higher; further: value at the top dose of about 77 µM
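qHTS, 1536-well: enzyme/substrate mix, compound by pin tool, 5 microM ATP final; RT 60 min; ADP-Glo reagents 1 (45 min) then 2 (30 min); luminescence.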
G9a inh – inhibitors of human histone lysine methyltransferase G9a; Q96KQ7; G9a H3K9 monomethylation, AlphaScreen, 2 h; Potency, µM (top dose mostly 102 µM), most hits filed as inhibitors; 350,000 compounds, 8.8% hits; further: nearly all actives have a fitted effect of over 75% in size
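Enzyme 20 nM + cpd, 15 min RT; add b-H3K9 pep 500 nM / SAM 20 uM; 2 h RT; anti-H3K9me1 Ab 0.5 ug/mL + SA donor / anti-rabbit acceptor beads 20 ug/mL each, 10 min; AlphaScreen read.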
BAZ2B inh – blocks human BAZ2B | Q9UIF8 | AlphaScreen BAZ2B-H3K14Ac peptide displacement | Potency, µM (doses to about 114 µM), most hits filed as inhibitors | 360,000 compounds, 4.4% hits | AID 504333; further: nearly all actives have a fitted effect of over 60% in size
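AlphaScreen displacement of biotin-H3(5-23)K14Ac peptide (50 nM final) from BAZ2B (50 nM final) in PBS pH 7.4, 0.01% Tween-20; complex preformed 30 min RT, then compounds (top 110 uM) 30 min RT, beads 20 min dark.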
Numbers stand for hits; i = inactive; ? = inconclusive; nt = no result given; [ ] = another dose, or the depositor's remark. Unless noted, the call rests on the fitted dose curve; in most records, active means well fitted curve in the direction sought with a large enough effect; inconclusive means small, poorly fitted or top-dose-only effect, or another doubt; inactive means no such curve, though single readings can be large; an effect the other way counts as inactive or inconclusive.

SMILES	HP1b chromo inh	JMJD2A Tudor inh	PLK1 PBD block	PI5P4K alpha inh	G9a inh	BAZ2B inh
S=c1[nH]nc(-c2ccccc2)n1Cc1ccccc1	i	11.2µM	i	i	i[2.33 µM]	i
O=C(Nc1ccc(C(=O)OCc2cc(=O)n3c4c(sc3n2)CCCC4)cc1)c1ccc(F)cc1	i	i	nt	nt	i[12.7 µM]	i
Cc1ccc(CC(=O)N(C)CC(=O)Nc2ccc(N3CCOCC3)cc2)cc1C	i	i	i	i	14µM	i
COc1ccc(/C=N\NS(=O)(=O)c2ccc(C)cc2)cc1COc1ccccc1[N+](=O)[O-]	i	i	i	i	i	i
CC(C)OCCCNC(=S)NNC(=O)c1ccc(Cl)c(Cl)c1	i	i	i	i	i	i
CN(C1CCCCC1)S(=O)(=O)c1ccc(S(=O)(=O)N2CCCC2)cc1	i	i	i	nt	i[12.7 µM]	i
CCc1ccc(NC(=O)Cn2c(=O)n(CCC(=O)NCCc3ccc(OC)c(OC)c3)c(=O)c3ccccc32)cc1	i	i	nt	nt	i	i
N=c1sccn1CC(=O)NC(c1ccccc1)c1ccccc1	i	i	i	i	i	i
O=C1c2ccccc2NC(c2cc(Cl)cc(Cl)c2O)N1Cc1cccnc1 (stereo not given)	i	i	i	i	79.4µM	?
Cc1c(C(=O)Nc2ccccc2N2CCN(C)CC2)oc2ccc(F)cc12	?	?	i	i	31.6µM	i
COc1ccc(NCC(=O)N/N=C/C(C)c2ccccc2)cc1 (stereo not given)	i	?	i	i	28µM	?
Cc1ccccc1C(=O)NC(=S)Nc1sc2c(c1C#N)CCCC2	i	?	?	i	?	i
COc1ccc(Nc2nc3cc(-c4ccccc4C)sc3c(=O)n2C)cc1OC	nt	nt	i	i	nt	nt
COCCCNCCCCOc1ccc(C)cc1[N+](=O)[O-]	?	5.6µM	i	i	11µM	?
O=C(NCCCN1CCN(c2ccc(F)cc2)CC1)c1ccc2nc(Cc3ccccc3)oc2c1	i	?	nt	nt	i	32µM
CCOC(=O)C(C)Sc1nnc(Cc2cc(=O)[nH]c(=O)[nH]2)n1-c1ccc(Cl)cc1 (stereo not given)	i	?	21µM	i	?	i
COc1ccc(/C=C2/C(=O)N(c3ccccc3)N=C2C)cc1OC	i	i	3µM	i	71µM	i
CCn1c(=O)c2cc(C(=O)Nc3cc(C)c(Cl)cc3OC)sc2c2ccccc21	i	i	nt	nt	i	i
Cc1cc(C)cc(C(=O)NC(CC(N)=O)c2ccc(N3CCC(Cc4ccccc4)CC3)c([N+](=O)[O-])c2)c1 (stereo not given)	i	i	i	i	50µM	?
COc1cccc(-c2nccc(N(C)Cc3ccco3)n2)c1	nt	nt	nt	nt	i[0.501 µM]	nt
CCOc1ccccc1N1CCN(c2nc(N)c(C#N)c(CC#N)c2C#N)CC1	i	i	i	-67	?	?
CC(C)(C)OC(=O)NCCCCCNC(=O)c1[nH]cnc1C(=O)Nc1cccc(Cl)c1	i	i	i	i	i[0.501 µM]	i
CCCN1CCN(CC(=O)Nc2nnc(CC)s2)CC1	i	7.1µM	i	i	nt	i
CC(=O)c1cccc2c(O)c(C3=Nc4ccccc4C3=O)[nH]c12	i	44.7µM	?	i	?	25.1µM
COc1ccc(S(=O)(=O)N2CCN(S(=O)(=O)c3ccc(OC)cc3)CC2)cc1	nt	i	nt	nt	i[12.7 µM]	i
SMILES	HP1b chromo inh	JMJD2A Tudor inh	PLK1 PBD block	PI5P4K alpha inh	G9a inh	BAZ2B inh
COc1cc(/C=C(/C#N)C(=O)Nc2ccccc2)c(Br)cc1OCc1ccc(C(=O)O)cc1	i	?	24µM	i	?	?
CCN(c1ccccc1)S(=O)(=O)c1cc2c3c(c1)C(C)C(=O)N3CCC2 (stereo not given)	i	i	i	i	i	i
Cc1ccccc1NC(=O)Cc1nnc(SCC(=O)Nc2ccccc2)n1C	i	i	i	i	i	i
O=C(c1ccco1)N1CCN(CC(O)COc2ccc(Br)cc2)CC1 (stereo not given)	i	i	i	i	50µM	i
CC1=C(C(=O)N2CCN(c3ccc(Cl)cc3)CC2)C2(CCC(C)CC2)OC1=O (stereo not given)	i	i	nt	nt	i	?
CCOC(=O)c1c(C)noc1-c1ccco1	i	i	i	i	i	i
Cc1cccc(-c2nc(SCC(=O)N3CCc4ccccc43)c3c(=O)n(C)c(=O)n(C)c3n2)c1	i	i	nt	nt	i	i
Cc1ccc(C)c(S(=O)(=O)N/N=C/c2ccc(F)cc2)c1	i	i	i	i	11µM	i

Assay outcomes as filed in PubChem.
